# Laboratory results published in the OligoGym collection.
# Target: CDH2
# Test: pooled miR-30 sensor sort-seq; sequence = guide strand
# Settings: shRNA
# Further: reference of the scale not given here.
row,Sequence,sensor-assay potency score (higher = more potent)
1,TTAACGTATACTGTTGCACTTT,-0.309
2,TTTTTATCTCTATCAGACCTGA,-0.29
3,TTGCTGCATATATCGATCTGGG,-0.846
4,TTCATAGTCAAACACTAACAGG,-1.55
5,TTCAACTTCTGCTGACTCCTTC,0.711
6,TATTTCTTCAACTTCTGCTGAC,0.204
7,TCACATTTGGTGATTCTCGGTC,0.353
8,TTGATTGTAAACATGTTGGGTG,0.885
9,TTTGCTGCATATATCGATCTGG,0.226
10,TTATCTTTAAATTAAGCTGAGC,-0.63

# Target: CDK9
# Test: as above
# Settings: shRNA
row,Sequence,sensor-assay potency score (higher = more potent)
1,TTGACCACATTCTCGTGTTTTA,-0.499
2,TTAGCAGCCTTCATGTCCCTAT,-0.0117
3,TGAAGGATCTTGATCTCCCGCA,-0.0916
4,TCTCGTATTTGGAAACTTCATC,-1.02
5,TTGATCTCCCGCAAGGCTGTAA,-0.379
6,AAAACATTGCTCAACAGCCCAG,-1.38
7,TCAAGTTGACCACATTCTCGTG,-0.846
8,TACCAGAGTGTCACCACACGGT,0.18
9,ATTCTCGTGTTTTAGAAGCTGA,0.181
10,TTGTCGATGAGGTCCAGTGCGT,-0.728
11,TTTTCCATCAGCACCTTCTTCA,-0.28
12,AAGTACTCGAACATGGACGTCA,0.37
13,TTGAACACCTCCCCGAAGGTGC,-0.836
14,TTTTAGAAGCTGAAGGATCTTG,-0.461
15,TATTTGGAAACTTCATCACAAA,-1.19
16,TTCTTCAGAGCCACCTTCTGGC,0.0361
17,ATCTCTGCCATGATGCACCCAG,-0.791
18,TATATACTACCCTTGCAGCGGT,-0.627
19,TAGAAGCTGAAGGATCTTGATC,-0.488
20,TCGAACACCAGGTATATACTAC,-0.813
21,AACTTGACCAAAACATTGCTCA,-0.141
22,TATACTACCCTTGCAGCGGTTA,-0.622
23,TACTCGAACATGGACGTCAGGT,-0.285
24,TTTCTGTGGATGTAGTAGAGGC,-0.227

# Target: CDKL2
# Test: as above
# Settings: shRNA
row,Sequence,sensor-assay potency score (higher = more potent)
1,TTTAACTGTAGTTCTTGGGAAA,-0.938
2,TTCAACTAAGGAATCATCTTTT,0.409
3,TTTAGTAACTTGATTTCTCGCA,0.263
4,TTTCTTTCTTCAACTAAGGAAT,-1.1
5,TTTAAATAGTTTATAATCCTTA,-0.355
6,TTAGTAACTTGATTTCTCGCAT,0.346
